PNC inhibitor = blocks assembly of the perinucleolar compartment; 140,000 tested, 3.1% active; AID 2417; activity change (PNC), negative = inhibition, % at 10 µM; PC3M PTB-GFP, PNC prevalence imaging, 16 h; active compounds read low;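 active = readout at or below -70, meaning at least 70% loss of cells showing the perinucleolar compartment, a nuclear body marking cancer cells; inconclusive = readout between -30 and a set limit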;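 note: plate controls were DMSO wells for no effect and camptothecin positive control wells for full effect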
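PC3M cells stably expressing PTB-GFP, 750–1000 cells/well, treated 16 h at 37 °C with compound (23 nl of library stock), in duplicate. After paraformaldehyde fixation and Hoechst stain, imaged at 20x; PNC prevalence scored by image analysis.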
HPGD block = blocks human HPGD enzyme activity; P15428; purified HPGD, NADH fluorescence kinetic, PGE2 substrate; Potency, µM, for inactives: at the highest dose activity change, negative = inhibition, usual class: inhibitors; 150,000 tested, 4.3% active; AID 894; active = well fitted inhibition curve with a large enough effect, not every such curve was filed as active; inconclusive = small, poorly fitted or top-dose-only effect, or another doubt; inactive = no such curve, though single readings can be large or run the other way; note: potency is the fitted concentration of half-maximal effect
Target sequence (P15428 whole entry, looked up): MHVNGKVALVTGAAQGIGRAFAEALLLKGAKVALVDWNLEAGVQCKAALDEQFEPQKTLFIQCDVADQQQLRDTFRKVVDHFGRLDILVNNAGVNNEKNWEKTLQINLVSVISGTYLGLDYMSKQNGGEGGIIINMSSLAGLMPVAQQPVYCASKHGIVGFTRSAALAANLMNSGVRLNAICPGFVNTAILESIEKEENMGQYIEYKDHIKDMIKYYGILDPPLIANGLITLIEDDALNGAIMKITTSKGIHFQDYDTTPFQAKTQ
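NADH formation kinetics: reaction with 30 uM PGE2 and 1 mM NAD+ (final), 20 nM enzyme, Tris-HCl pH 8 with Tween 20, after 15 min compound preincubation at room temperature. Fluorescence change, last versus first of five reads.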
ALDH1A1 inh = blocks purified human ALDH1A1 activity; 220,000 tested, 7.3% active; Potency, µM (highest dose often 75.3 µM), for the others: top-dose activity, negative = inhibition, usual class: inhibitors; AID 1030; Purified ALDH1A1, NADH fluorescence, propionaldehyde substrate; P00352; active = well fitted inhibition curve with a large enough effect, not every such curve was filed as active; inconclusive = small, poorly fitted or top-dose-only effect, or another doubt; inactive = no such curve, though single readings can be large or run the other way;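 note: potency is the fitted concentration of half-maximal effect; plate controls were no enzyme wells and a reference inhibitor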
Target sequence (P00352 whole entry, looked up): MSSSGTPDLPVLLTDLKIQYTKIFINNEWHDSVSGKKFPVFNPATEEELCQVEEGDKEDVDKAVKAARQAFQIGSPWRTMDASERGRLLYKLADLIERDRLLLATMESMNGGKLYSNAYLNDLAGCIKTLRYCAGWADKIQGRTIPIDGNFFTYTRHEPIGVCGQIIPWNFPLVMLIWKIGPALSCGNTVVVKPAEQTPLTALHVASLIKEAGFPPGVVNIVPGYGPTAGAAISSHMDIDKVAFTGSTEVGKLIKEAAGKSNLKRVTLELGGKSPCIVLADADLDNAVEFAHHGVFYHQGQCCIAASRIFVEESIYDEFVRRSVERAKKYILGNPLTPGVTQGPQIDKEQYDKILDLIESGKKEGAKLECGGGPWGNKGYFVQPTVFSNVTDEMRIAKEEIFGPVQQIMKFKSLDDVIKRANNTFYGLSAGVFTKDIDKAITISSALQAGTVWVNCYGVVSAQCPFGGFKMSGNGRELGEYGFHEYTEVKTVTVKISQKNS
GLA spleen mod = alpha-galactosidase A (human) modulation; P06280; human spleen homogenate, 4MU-alpha-Gal fluorescence, 40 min; Potency, µM (series often up to 80 µM), for inactives: at the highest dose activity change, negative = inhibition, actives largely listed as inhibitors; 240,000 tested, 0.008% active;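 note: potency is the fitted concentration of half-maximal effect; 0% = enzyme with vehicle and -100% = no enzyme basal signal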
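Spleen homogenate 1 ug + cpd (titration) + 4-MU-alpha-D-galactopyranoside 1 mM; 37C 40 min; 50 mM citrate/phosphate pH 5.0, 0.01% Tween-20; stop pH 10; fluorescence 365/440; AC50 via Hill.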
GLA inh pH 4.5 = alpha-galactosidase A (human) inhibition, pH 4.5; 230,000 tested, under 10 active; P06280; activity change, negative = inhibition, % at 105 µM; purified enzyme, 4-MU-alpha-Gal fluorescence, pH 4.5;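 note: 0% = full activity with enzyme and -100% = basal without enzyme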
ALOX12 inhib = 12-hLO (ALOX12) enzyme inhibition | 150,000 tested, 0.12% active | P18054 | Potency, µM (top dose mostly 57.1 µM), for inactives: at the top dose activity change, negative = inhibition, actives largely listed as inhibitors | AID 1452 | purified 12-hLO, xylenol orange hydroperoxide absorbance; note: potency is the fitted concentration of half-maximal effect; nearly all actives have a fitted effect of over 55% in size
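Purified human 12hLO (150 nM final) was preincubated with compounds for 15 min at room temperature in 25 mM Hepes pH 7.0, 0.01% Triton X-100, then reacted with 40 uM arachidonic acid for 30 min. Hydroperoxide was detected with ferrous iron/xylenol orange.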
* marks the source's active call; other numbers are inactive results; [ ] = remark or other dose. Most compounds without a hit are left out; they make up all but 10% or so of the library. Unless noted, calls come from the whole dose curve; as a rule, active = well fitted curve in the direction sought with a large enough effect; inconclusive = small, poorly fitted or top-dose-only effect, or another doubt; inactive = no such curve, though single readings can be large; an effect the other way counts as inactive or inconclusive. Unless noted, % is set by controls: 0 for no effect and ±100 for the full control effect.

How did O=C(Nc1ccccc1)C12CC1/C(=N\O)c1ccccc1O2 (stereo not drawn) do in these assays?
ALDH1A1 inh: inconclusive; GLA spleen mod: 11.3%

Results for O=c1c2c3c(sc2n(CCN2CCCC2)c(=O)n1Cc1ccco1)CCCCC3 ?
PNC inhibitor: -6.4; HPGD block: -9.8%; ALDH1A1 inh: 5.01µM*; GLA spleen mod: -11.9%; GLA inh pH 4.5: -11.7; ALOX12 inhib: -6.2%

How did CCc1ccc(C(=O)NCc2cccs2)s1 do in these assays?
PNC inhibitor: inconclusive; HPGD block: 17.8µM*; ALDH1A1 inh: 5.2%; GLA spleen mod: 6.3%; GLA inh pH 4.5: 1.3; ALOX12 inhib: 3.9%

How did C[C@]12C[C@H](O)C3[C@@H](CCC4=CC(=O)CC[C@@]43C)[C@@H]1CC[C@@H]2C(=O)CO (stereo partly drawn) do in these assays?
HPGD block: -1.4%; ALDH1A1 inh: -8.6%; GLA spleen mod: 1.4%; GLA inh pH 4.5: 3.5

What do the screens show for `COc1ccc(C2CC(=O)N3CN(c4ccccc4F)CSC3=C2C#N)cc1OC` (stereo not drawn)?
PNC inhibitor: 15.5; HPGD block: inconclusive; ALDH1A1 inh: 7.08µM*; GLA spleen mod: 8.5%; GLA inh pH 4.5: -6.5; ALOX12 inhib: -19.2%

Results for O=C(Nc1cccc(S(=O)(=O)N2CCCCCC2)c1)c1cc(=O)c2ccccc2o1 ?
ALDH1A1 inh: 11.2µM*; GLA spleen mod: -10.2%; GLA inh pH 4.5: -22.6

How did Cc1cc(C)c(-c2cc([C@H](C)O/N=C\[C@@H](C)[C@H](OCc3ccccc3)C(C)C)on2)c(C)c1 do in these assays?
ALDH1A1 inh: 8.8%[13.5 µM]; GLA spleen mod: 7.8%[17.5 µM]

How did O=C1N/C(=N/Nc2ccccc2)S/C1=C\c1ccccc1 do in these assays?
PNC inhibitor: 26.9; HPGD block: 10µM*; ALDH1A1 inh: 5.62µM*; GLA spleen mod: 3.3%; GLA inh pH 4.5: 5.6; ALOX12 inhib: inconclusive

What do the screens show for `N#CC(C#N)=NNc1ccc(S(=O)(=O)N2CCCCC2)cc1`?
PNC inhibitor: inconclusive; HPGD block: 31.6µM*; ALDH1A1 inh: inconclusive; GLA spleen mod: -16.8%; GLA inh pH 4.5: -15.2; ALOX12 inhib: -1.2%

How did Cc1ccc(NC(=O)C2C3CCCC2C3c2ccccc2)cc1 (stereo not drawn) do in these assays?
PNC inhibitor: -26.6; HPGD block: -4.7%; ALDH1A1 inh: 9.1%; GLA spleen mod: -18.4%; GLA inh pH 4.5: 5.3; ALOX12 inhib: -2.4%

Results for COC(=O)c1ccc(C(NC(=O)OCc2ccccc2)/C(C)=C/[C@@H](C)C(=O)NCCO)cc1 (stereo partly drawn) ?
HPGD block: -12.7%; ALDH1A1 inh: inconclusive; GLA spleen mod: 2.5%; GLA inh pH 4.5: -8.1; ALOX12 inhib: -1.4%

Results for Cn1cccc1Cc1nnc(SCC(=O)N2CCN(c3ccccc3)CC2)n1-c1ccc(F)cc1 ?
PNC inhibitor: -0.7; HPGD block: 1.3%; ALDH1A1 inh: 14.1µM*; GLA spleen mod: -3.3%; GLA inh pH 4.5: -2.8; ALOX12 inhib: -5.5%

How did COc1ccc(Nc2c([N+](=O)[O-])ccc3c2=NC2(CCCCC2)N=3)cc1 do in these assays?
ALDH1A1 inh: 7.08µM*; GLA spleen mod: -9.9%; GLA inh pH 4.5: -1.0

How did CNc1nc(-c2ccc3c(c2)CCN3C(=O)c2ccccc2F)c(C)s1 do in these assays?
ALDH1A1 inh: 11.2µM*; GLA spleen mod: -6.9%; GLA inh pH 4.5: -3.3

Results for Cc1ccc(-c2[nH]nc3c2C(c2ccoc2)C(C#N)=C(N)O3)cc1C (stereo not drawn) ?
PNC inhibitor: inconclusive; HPGD block: -22.3%; ALDH1A1 inh: -3.9%; GLA spleen mod: -1.9%; GLA inh pH 4.5: -15.8; ALOX12 inhib: -14.9%

What do the screens show for `O=C(COC(=O)C1(c2ccccc2F)CCCC1)Nc1ncc(C(F)(F)F)cc1Cl`?
PNC inhibitor: -109.0*; HPGD block: -8.5%; ALDH1A1 inh: inconclusive; GLA spleen mod: -4.7%; GLA inh pH 4.5: -11.4; ALOX12 inhib: -4.4%

How did COc1nc(N)nc2c1ncn2[C@@H]1C[C@H](O)[C@@H](CO)O1 do in these assays?
HPGD block: -3.2%; ALDH1A1 inh: 8.4%[13.5 µM]; ALOX12 inhib: -1.5%[11.4 µM]

How did Fc1ccc(N/N=C2/CCSc3sccc32)c(F)c1 do in these assays?
ALDH1A1 inh: 18.9µM*; GLA spleen mod: 2.8%; GLA inh pH 4.5: -0.6

How did COC(=O)c1sc(-c2ccc(C(C)(C)C)cc2)cc1NC(=O)CSCC(=O)O do in these assays?
GLA spleen mod: -16.6%; GLA inh pH 4.5: -6.9

Results for O=C(OCC(=O)N1CCN(C(=O)c2ccco2)CC1)c1cc(S(=O)(=O)Nc2ccc(Cl)cc2)ccc1O ?
ALDH1A1 inh: 14.1µM*; GLA spleen mod: 4.4%; GLA inh pH 4.5: -29.3

Results for O=C1CC(N2CCOCC2)C(=O)N1c1cccc(Cl)c1 (stereo not drawn) ?
PNC inhibitor: -1.7; HPGD block: -4.4%; ALDH1A1 inh: inconclusive; GLA spleen mod: -1.2%; GLA inh pH 4.5: -3.5; ALOX12 inhib: 0.3%

Results for COc1cccc(C(=O)Nc2sc3c(c2C#N)CCN(C(C)=O)C3)c1 ?
ALDH1A1 inh: 8.91µM*; GLA spleen mod: -0.4%; GLA inh pH 4.5: -6.9

What do the screens show for `Cc1ccc(-n2c(SCC(=O)N3CCCc4ccccc43)nnc2-c2cccnc2)c(C)c1`?
PNC inhibitor: 8.4; HPGD block: -19.8%; ALDH1A1 inh: inconclusive; GLA spleen mod: 2.9%; GLA inh pH 4.5: -1.5; ALOX12 inhib: -0.5%

How did COc1ccc(C(=O)NCCCn2ccnc2)cc1 do in these assays?
PNC inhibitor: -27.0; HPGD block: -8.2%; ALDH1A1 inh: 7.94µM*; GLA spleen mod: 6.7%; GLA inh pH 4.5: -7.4; ALOX12 inhib: -9.1%

How did COc1ccc(-c2nnc3sc(-c4cccs4)nn23)cc1OC do in these assays?
PNC inhibitor: 13.6; HPGD block: inconclusive; ALDH1A1 inh: 7.8%; GLA spleen mod: -3.1%; GLA inh pH 4.5: -2.6; ALOX12 inhib: -6.5%

What do the screens show for `COc1ccc(CN2C=C3C(=O)C(C)(OC(=O)CCc4ccccc4)C(=O)C=C3C=C2c2ccc(C#N)cc2)cc1` (stereo not drawn)?
HPGD block: -9.6%; ALDH1A1 inh: 3.55µM*; GLA spleen mod: -1.7%[17.5 µM]; GLA inh pH 4.5: 4.7; ALOX12 inhib: -4.6%[11.4 µM]

Results for CC#CCN1c2ccccc2[C@]23C[C@@H](C(=O)OC)N=C2NC(C(=O)OC)=C(C(=O)OC)[C@H]13 ?
HPGD block: -13.4%; ALDH1A1 inh: 0.8%[13.5 µM]; GLA spleen mod: -3.8%[17.5 µM]; GLA inh pH 4.5: -3.4; ALOX12 inhib: 3.3%[11.4 µM]

What do the screens show for `COc1ccc(-c2cc(C(=O)N/N=C\c3cc(OC)c(OC)c(OC)c3)[nH]n2)cc1`?
HPGD block: inconclusive; ALDH1A1 inh: inconclusive; ALOX12 inhib: 2.1%

Screens: PubChem, National Center for Advancing Translational Sciences (NCATS)
